Shown is part of a subset that was picked to be rich in hits.
FBPA Giardia inh – qHTS Assay for Inhibitors of Fructose-1,6-bisphosphate Aldolase from Giardia Lamblia; purified Giardia FBPA; Potency, µM (top dose mostly 59.6 µM), for the others: at the top dose activity, negative = inhibition, actives largely listed as inhibitors; hit rate 0.71% among 290,000; AID 2451, 2010; note: potency is the fitted concentration of half-maximal effect; % is set by controls: 0 for no effect and ±100 for the full control effect; nearly all actives have a fitted effect of over 55% in size
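Giardia FBPA (40 nM reagent) was preincubated 10 min at RT with compound (up to 57.5 uM final), then substrate plus GAPDH/TPI/NAD/arsenate coupling system with diaphorase/resazurin was added; resorufin fluorescence (525/598 nm) was read after 20 min.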
LmPK inhibitor – qHTS Assay for Inhibitors of Leishmania Mexicana Pyruvate Kinase (LmPK). Q27686. purified LmPK, Kinase-Glo ATP luminescence, 1 h. Potency, µM (top dose mostly 57.5 µM), without a hit: at the top dose activity change, negative = inhibition, usual class: inhibitors. hit rate 0.37% among 290,000. AID 1721, 2009; note: potency is the fitted concentration of half-maximal effect; % is set by controls: 0 for no effect and ±100 for the full control effect
Target sequence (Q27686 whole entry, looked up): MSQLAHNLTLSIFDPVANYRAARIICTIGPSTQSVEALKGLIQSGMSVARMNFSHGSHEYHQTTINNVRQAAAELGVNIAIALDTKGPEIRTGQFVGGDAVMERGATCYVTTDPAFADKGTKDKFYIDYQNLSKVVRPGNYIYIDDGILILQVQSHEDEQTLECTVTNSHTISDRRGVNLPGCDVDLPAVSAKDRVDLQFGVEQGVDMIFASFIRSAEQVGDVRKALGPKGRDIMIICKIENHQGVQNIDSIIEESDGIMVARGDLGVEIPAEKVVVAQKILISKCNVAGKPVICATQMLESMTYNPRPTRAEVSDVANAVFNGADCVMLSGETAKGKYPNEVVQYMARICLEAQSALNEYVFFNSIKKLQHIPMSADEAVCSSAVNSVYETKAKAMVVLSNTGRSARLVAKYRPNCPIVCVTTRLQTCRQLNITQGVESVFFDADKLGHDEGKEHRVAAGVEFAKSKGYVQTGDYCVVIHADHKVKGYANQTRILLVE
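Screened at intermediate enzyme activity to detect both inhibitors and activators: LmPK at 0.1 nM, with a 0.5 nM enzyme column as activation reference. PEP 0.5 mM, ADP 0.1 mM; ATP detected by luminescence after 1 h.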
CHX counter – Cycloheximide Counterscreen for Small Molecule Inhibitors of Shiga Toxin; cell reporter, cycloheximide protein synthesis inhibition counterscreen; AID 2314, 2010; max response, %; hit rate 12% among 300,000; in the data active = max response mostly above about 13%, no sharp cut-off; inactive = mostly below about 14%; note: read at 38.3 µM for the half of the compounds with a filed dose; 0% is about no effect
Shiga toxin inh – A qHTS for Small Molecule Inhibitors of Shiga Toxin | Vero cells, Shiga toxin protein synthesis inhibition reporter | inhibition, % at 38.7 µM | hit rate 9.2% among 290,000; in the data active = inhibition mostly above about 28%, no sharp cut-off; inactive = mostly below about 43%; note: 0% is about no effect
Tb PYK inh – qHTS of Trypanosoma Brucei Inhibitors; AID 624173, 2012; hit rate 0.12% among 410,000; pyruvate kinase (Trypanosoma brucei), Q57TT1; Potency, µM (titrated, usually from 76.8 µM), for the others: at the highest dose activity, negative = inhibition, most hits filed as inhibitors; TbPYK enzyme, Kinase-Glo Plus ATP luminescence, 45 min; note: potency is the fitted concentration of half-maximal effect; % is set by controls: 0 for no effect and ±100 for the full control effect; nearly all actives have a fitted effect of over 50% in size
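Luminescent Kinase-Glo Plus end-point after 45 min room-temperature reaction of T. brucei pyruvate kinase started with 130 uM ADP (final). Buffer TEA 50 mM pH 7.2 with KCl, MgCl2, BSA, Tween-20; titration-based qHTS with fitted concentration-effect curves.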
Sm TGR inh – qHTS Assay for the Inhibitors of Schistosoma Mansoni Peroxiredoxins. Schistosoma mansoni thioredoxin glutathione reductase (TGR), Q962Y6. purified TGR, DTNB reduction, TNB absorbance 405 nm. Potency, µM (titrated, usually from 114 µM), inactives show at the top dose activity change, negative = inhibition, usual class: inhibitors. hit rate 3% among 360,000. AID 485364, 2010; note: potency is the fitted concentration of half-maximal effect; % is set by controls: 0 for no effect and ±100 for the full control effect; nearly all actives have a fitted effect of over 60% in size
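Kinetic colorimetric format: TGR-catalysed, NADPH-driven DTNB reduction monitored via TNB absorbance. Enzyme dispensed at 20 nM; compound exposure 15 min at room temperature before reaction start.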
* = called active by the depositor; ? = inconclusive; · = not tested or not shown; + = active, no number; [ ] = remark or other dose. Unless noted, calls come from the whole dose curve; as a rule, active = well fitted curve in the direction sought with a large enough effect; inconclusive = small, poorly fitted or top-dose-only effect, or another doubt; inactive = no such curve, though single readings can be large; an effect the other way counts as inactive or inconclusive.

SMILES | FBPA Giardia inh | LmPK inhibitor | CHX counter | Shiga toxin inh | Tb PYK inh | Sm TGR inh
CN1C(N)=NC(=O)/C1=C/c1ccc(OC(F)(F)F)cc1 | 0.5% | 10.5% | 32.5* | 40.5* | -4.0% | -2.4%
O=C(Nc1ccccc1)c1cc(-n2cnnc2)ccc1Cl | 2.5% | 4.9% | -1.2 | -14.1 | -6.9% | 2.7%
CCOC(=O)c1cc(-c2ccc(F)cc2)n(CCC(=O)NCCc2ccc(C)cc2)c1C | · | · | · | · | -19.5%[15.4 µM] | -6.8%
Cc1ccc(-c2cc(C(=O)Nc3ccc4c(c3)OCCO4)c3ccccc3n2)cc1 | 0.3% | -1.8% | 54.6* | 124.8* | 6.1% | 0.9%
COc1cccc(N2CC(NC(=O)c3cc4ccccc4o3)CC2=O)c1 (configuration not stated) | · | · | · | · | 3.4% | 11.2%
CC(=O)c1cccc(NC(=O)CCS(=O)(=O)c2ccc(Br)s2)c1 | -4.0% | -0.2% | 18.5 | 23.1 | 0.0% | 39.8µM*
Cc1cccc(N(CC(=O)NC2CCCCC2)C(=O)CCC(=O)Nc2nccs2)c1 | ? | 5.4% | 0.9 | 4.0 | -4.8% | 6.4%
C=CCNC(=O)c1cc(-c2ccc3c(c2)OCO3)on1 | 2.1% | -8.4% | 34.7* | 25.7 | 18.4% | 3.4%
CN/N=C(\Cc1nc2ccccc2[nH]1)c1ccc([N+](=O)[O-])cc1 | -15.0% | -5.8% | 32.4* | 57.4* | 9.9% | -10.8%
O=S(=O)(c1cccs1)N1CCN(Cc2nc3ccccc3s2)CC1 | -16.7% | 2.2% | 38.1* | 48.6* | -3.9% | 7.0%
COc1ccccc1C1=NN(C(=S)Nc2ccccc2)C(c2ccco2)C1 (configuration not stated) | 0.5% | -2.0% | 28.0* | 51.3* | -13.2% | 2.2%
COc1ccc(CC(=O)Nc2ccc3c(c2)OC2(CCCC2)O3)c(OC)c1 | · | · | · | · | -7.6% | ·
CCOC(=O)C1(C)C=C(Nc2ccc(C)cc2)C(=O)N1c1ccccc1 (configuration not stated) | · | · | · | · | -1.9% | 6.2%
Cc1ccc(C)c(NS(=O)(=O)c2ccc3oc(=O)c4ncn(C)c4c3c2)c1 | · | · | · | · | 0.8% | 6.1%
COc1cccc(-c2nc(-c3ccc(Br)o3)no2)c1 | -4.4% | -13.0% | 53.7* | 108.0* | 1.6% | 2.6%
COCCN(C(=O)CCc1nnc(CCc2c[nH]c3ccccc23)o1)C(C)C | 2.7% | 1.5% | -1.3 | -4.5 | 5.4% | -4.6%
Cc1ccccc1C(=O)Nc1ccc(Cl)cn1 | -2.4% | ? | 24.2* | 115.0* | 0.0% | 7.5%
Nc1nc(Cl)cc(Sc2ccc3ccccc3c2)n1 | 0.1% | 4.2% | 9.6 | 27.3 | -1.2% | -0.5%
COc1ccc(CNC(=O)c2ccc(S(=O)(=O)NCc3ccco3)cc2)cc1 | · | · | · | · | 1.6% | ?
Cc1ccccc1Cn1ccc(NC(=O)c2onc(C)c2Cl)n1 | -3.3% | 11.1% | 28.6* | 75.9* | -6.5% | -4.6%
CN(C)CCCn1c2c(c(SCC(=O)Nc3cccc4ccccc34)nc1=O)CCCC2 | · | · | · | · | 3.2% | 1.4%
CCOC(=O)CSc1nc2ccccc2c(=O)[nH]1 | -20.9% | -0.8% | -1.2 | -4.8 | -2.2% | 1.0%
COc1cc(OC)c(NC(=O)Cn2c(SCc3ccccc3F)nc3cccnc32)cc1Cl | · | · | · | · | -4.1% | 1.6%
CSc1nc2ccc(NC(=O)c3nn(C(C)C)c(=O)c4ccccc34)cc2s1 | -0.1% | -2.8% | 53.4* | 101.9* | 6.4% | -9.5%
COc1ccc(NC(=O)c2ccccc2F)cc1Cl | -6.1% | ? | 29.0* | 34.8* | 4.3% | 3.9%
SMILES | FBPA Giardia inh | LmPK inhibitor | CHX counter | Shiga toxin inh | Tb PYK inh | Sm TGR inh
Nc1c(N=Nc2ccc(-c3ccc(N=Nc4cc(S(=O)(=O)O)c5ccccc5c4N)cc3)cc2)cc(S(=O)(=O)O)c2ccccc12 | -8.1% | · | 19.4 | -5.8 | -4.8% | ·
Cc1ccc(Nc2nc(/N=C/NO)n[nH]2)cc1C | 1.1% | 18.1% | 27.4* | 65.4* | -2.7% | 2.5%
CC(=O)Nc1ccccc1NC(=O)C/C(C)=N/NC(=O)c1ccccn1 | ? | 3.6% | 38.3* | 61.5* | 1.8% | 1.4%[57.1 µM]
CCCc1cc2c(n1Cc1cccc(Cl)c1)C(C)C1CN(C(=O)c3ccccc3)C(C)(C(=O)OC)C21 (configuration not stated) | -23.8% | · | · | · | · | ·
Nc1ccc2nc(SCC(=O)c3ccccc3)sc2c1 | 5.1% | -5.5% | 45.0* | 68.1* | 9.9% | -0.8%
CC(C)OCCCNC(=O)CCCN1C(=O)CCn2nc(-c3cccn3C)cc21 | · | · | · | · | 0.9% | -9.2%
CC(C)Oc1ccc(CNC(=O)Cn2c(=O)oc3ccccc32)cc1 | 4.0% | -0.4% | 10.3 | 14.7 | 0.0% | 7.9%
CCOC(=O)N1CCN(c2ccc(C(=O)CC)cc2F)CC1 | 3.1% | -0.6% | 14.2 | 28.2 | -8.0% | 0.0%
CC1=C(C(N)=O)C(c2ccc(C)cc2)n2nc(SCc3ccccc3)nc2N1 (configuration not stated) | · | · | · | · | 1.2% | -16.4%
Cc1cnc(C(=O)Nc2ccc(C(C)C)cc2)cn1 | -7.3% | 0.1% | 46.4* | 133.5* | -5.4% | 3.1%
O=C(C[n+]1cc(-c2ccc(Cl)cc2)n2c1CCCCC2)c1ccccc1 | 0.3% | 2.8% | 25.5* | 52.3* | -0.6% | -7.4%
Cn1cc(C(=O)Nc2ccccn2)c(=O)c2ccccc21 | -4.0% | -1.4% | 19.7* | 47.3* | 0.7% | 0.6%
CCCN(CC(=O)Nc1ccc(F)c(F)c1F)C(=O)c1ccc(N2CCCC2=O)cc1 | · | · | · | · | 2.5% | 0.1%
Cc1cc(Cl)ccc1OCCn1cncn1 | 3.5% | -10.1% | -0.6 | -3.9 | -4.4% | -7.1%
C/C(=N/NC(=O)Cc1cccs1)c1ccco1 | -2.6% | 6.0% | 22.0* | 27.2* | ? | 0.3%
S=C1NC[C@H](Cc2ccccc2)N1CCCCC1CCCCC1 | -3.6% | 0.5% | 10.6* | 41.6* | -8.1% | 5.3%
CCc1ccc(N(C(=O)c2ccco2)C(C(=O)NC2CCCC2)c2ccncc2)cc1 (configuration not stated) | 8.4% | -4.4% | 15.0* | 74.2* | 1.3% | -8.8%
COc1ccc(-c2cc(C(F)(F)F)nc(S(=O)(=O)CCCC(=O)Nc3cccc(O)c3)n2)cc1OC | -0.3% | 3.1% | 1.9 | -15.2 | -5.8% | 35.5µM*
CC(=O)Nc1ccc(SCC(c2ccccc2)N2CCN(CC(C)C)CCC2=O)cc1 (configuration not stated) | 1.3% | · | 15.1 | 13.9 | · | ·
COc1ccc(N2CCN(c3nc4ccccn4c(=O)c3C=O)CC2)cc1 | -11.5% | 0.6% | 13.1* | 16.0 | -10.3% | -14.7%
O=c1c2c3c(sc2[nH]c(=S)n1Cc1ccco1)CCC3 | -20.5% | -10.6% | 0.6 | 15.6 | ? | 14.1µM*
C=C(C)COc1ccc2c(C)c(CC(=O)OC)c(=O)oc2c1C | -5.6% | 2.7% | 47.1* | + | 7.5% | 3.9%
